Several values for one entry are separate records, joined by “and”; a condition that tells them apart may be missing. Equal values may be shown once. Compounds without any hit were thinned out: in the full panel of roughly 83,000, 20% have a hit.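 Compound tested at a single concentration for 48 hours in 96-well plates; a percent growth value below 10 was scored as active.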
How the values were obtained:
Assay in all cases: NCI-60 one-dose screen, 48 h (100 = growth as untreated, 0 = no growth, -100 = all killed)
DU-145 prostate = settings: 10 µM
K-562 leukemia = settings: 10 µM
MALME-3M melanoma = settings: 10 µM
MDA-MB-231 breast = settings: 10 µM
RXF 393 renal = settings: 10 µM
SF-268 CNS = settings: 10 µM
SF-295 CNS = settings: 10 µM
SF-539 CNS = settings: 10 µM
M14 melanoma = settings: 10 µM
HCT-15 colon = settings: 10 µM
HT29 colon = settings: 10 µM
SNB-75 CNS = settings: 10 µM
SNB-19 CNS = settings: 10 µM
U251 CNS = settings: 10 µM
PC-3 prostate = settings: 10 µM
SK-MEL-5 melanoma = settings: 10 µM
UACC-62 melanoma = system: UACC-62 melanoma
LOX IMVI melanoma = settings: 10 µM
SK-MEL-28 melanoma = settings: 10 µM
UACC-257 melanoma = settings: 10 µM

Measured: growth

Cc1ccc(CCCC(=O)O)c(C)c1
inactive: DU-145 prostate 107% | K-562 leukemia 97.8% | MALME-3M melanoma 105% | MDA-MB-231 breast 108% | RXF 393 renal 100% | SF-268 CNS 104% | SF-295 CNS 98.5% | SF-539 CNS 96.5% | M14 melanoma 107% | HCT-15 colon 99% | HT29 colon 98.8% | SNB-75 CNS 79.2% | SNB-19 CNS 101% | U251 CNS 94.1% | PC-3 prostate 97.1% | SK-MEL-5 melanoma 102% | UACC-62 melanoma; 10 µM unless noted 102% | LOX IMVI melanoma 99.3% | SK-MEL-28 melanoma 98.1%

COC(=O)/C=C/C(=O)NC(N)=O
inactive: DU-145 prostate 105% | K-562 leukemia 105% | MALME-3M melanoma 97.4% | MDA-MB-231 breast 108% | RXF 393 renal 95.2% | SF-268 CNS 104% | SF-295 CNS 95.2% | SF-539 CNS 96.8% | M14 melanoma 106% | HCT-15 colon 96.3% | HT29 colon 102% | SNB-75 CNS 76.2% | SNB-19 CNS 104% | U251 CNS 96.8% | PC-3 prostate 96.5% | SK-MEL-5 melanoma 104% | UACC-62 melanoma; 10 µM unless noted 101% | LOX IMVI melanoma 97.1% | SK-MEL-28 melanoma 97.8%

C1CNC(C2=NCCN2)=N1
inactive: DU-145 prostate 100% | K-562 leukemia 90.4% | MALME-3M melanoma 101% | MDA-MB-231 breast 107% | RXF 393 renal 113% | SF-268 CNS 94% | SF-295 CNS 101% | SF-539 CNS 98.5% | M14 melanoma 103% | HCT-15 colon 108% | HT29 colon 102% | SNB-75 CNS 100% | SNB-19 CNS 112% | U251 CNS 102% | PC-3 prostate 98.8% | SK-MEL-5 melanoma 101% | UACC-62 melanoma; 10 µM unless noted 104% | LOX IMVI melanoma 98% | SK-MEL-28 melanoma 109%

NC(=O)c1ccc(N=C(N)N=C(N)N)cc1
inactive: DU-145 prostate 107% | K-562 leukemia 97.6% | MALME-3M melanoma 93.1% | MDA-MB-231 breast 106% | RXF 393 renal 89.6% | SF-268 CNS 94.7% | SF-295 CNS 96.8% | SF-539 CNS 96.8% | M14 melanoma 110% | HCT-15 colon 95.7% | HT29 colon 105% | SNB-75 CNS 91.2% | SNB-19 CNS 110% | U251 CNS 101% | PC-3 prostate 93.1% | SK-MEL-5 melanoma 93.6% | UACC-62 melanoma; 10 µM unless noted 105% | LOX IMVI melanoma 100% | SK-MEL-28 melanoma 111%

CC(=O)OCC1=CC2OC(=O)C3=COC(OC4OC(CO)C(O)C(O)C4O)C1C32 (stereo not given)
inactive: DU-145 prostate 114% | K-562 leukemia 121% | MALME-3M melanoma 96.5% | MDA-MB-231 breast 113% | RXF 393 renal 36.8% | SF-268 CNS 120% | SF-295 CNS 112% | SF-539 CNS 109% | UACC-257 melanoma 102% | HCT-15 colon 112% | HT29 colon 106% | SNB-75 CNS 104% | SNB-19 CNS 111% | PC-3 prostate 110% | SK-MEL-5 melanoma 104% | UACC-62 melanoma; 10 µM 102% | UACC-62 melanoma; 100 µM 77.3% and 98.7% | LOX IMVI melanoma 111%

O=[N+]([O-])c1ccc(CO)cc1
inactive: DU-145 prostate 115% | K-562 leukemia 93.7% | MALME-3M melanoma 99.3% | MDA-MB-231 breast 95.2% | RXF 393 renal 97.9% | SF-268 CNS 107% | SF-295 CNS 94.4% | SF-539 CNS 97.9% | M14 melanoma 103% | HCT-15 colon 98% | HT29 colon 108% | SNB-75 CNS 108% | SNB-19 CNS 105% | U251 CNS 105% | PC-3 prostate 97.2% | UACC-62 melanoma; 10 µM unless noted 99.1% | LOX IMVI melanoma 99.2% | SK-MEL-28 melanoma 112%

CC(CN1CCCCC1)NC(=O)c1scnc1-c1ccccc1 (stereo not given)
inactive: DU-145 prostate 116% | K-562 leukemia 113% | MALME-3M melanoma 106% | MDA-MB-231 breast 114% | RXF 393 renal 101% | SF-268 CNS 115% | SF-295 CNS 79% | SF-539 CNS 114% | M14 melanoma 101% | HCT-15 colon 103% | HT29 colon 94.2% | SNB-75 CNS 86.1% | SNB-19 CNS 107% | PC-3 prostate 92.9% | SK-MEL-5 melanoma 101% | UACC-62 melanoma; 10 µM unless noted 107% | LOX IMVI melanoma 95.2% | SK-MEL-28 melanoma 107%

CC(C(=O)O)(C1CCCCC1)C1(O)CCCCC1 (stereo not given)
inactive: DU-145 prostate 108% | K-562 leukemia 102% | MALME-3M melanoma 98.9% | MDA-MB-231 breast 109% | RXF 393 renal 99.1% | SF-268 CNS 99.2% | SF-295 CNS 82.9% | SF-539 CNS 103% | M14 melanoma 104% | HCT-15 colon 104% | HT29 colon 101% | SNB-75 CNS 85.2% | SNB-19 CNS 111% | PC-3 prostate 94.9% | UACC-62 melanoma; 10 µM unless noted 113% | LOX IMVI melanoma 95.3% | SK-MEL-28 melanoma 107%

O=C(OCC(O)C1OC(c2ccccc2)OC(COC(=O)c2ccccc2)C1O)c1ccccc1 (stereo not given)
inactive: DU-145 prostate 118% | K-562 leukemia 101% | MALME-3M melanoma 105% | MDA-MB-231 breast 107% | RXF 393 renal 96.3% | SF-268 CNS 110% | SF-295 CNS 77.3% | SF-539 CNS 103% | M14 melanoma 110% | HCT-15 colon 96.6% | HT29 colon 103% | SNB-75 CNS 77.4% | SNB-19 CNS 94.2% | PC-3 prostate 83.5% | SK-MEL-5 melanoma 97.1% | UACC-62 melanoma; 10 µM unless noted 108% | LOX IMVI melanoma 108% | SK-MEL-28 melanoma 104%

From PubChem BioAssay (NCI)
